# Test results published in PubChem BioAssay AID1159580 (chemical genetic matrix, 2015).
# Values joined by “and” are separate entries in the source; they are usually repeats but may differ in a detail not shown here. Equal entries are not always repeated. About 2,000 (36%) of roughly 5,500 compounds were called active. Inconclusive results (about 18%) are left out. Some of the results follow. A number with no mark means an inactive call. No stated cut-off is given here; in the data, active means normalized growth mostly below about 0.91 (no sharp cut-off); inconclusive means no clear call, values can overlap the other calls; inactive means mostly above about 0.92.
# Assay: chemical genetic growth profiling, strain panel (AID 1159580);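 further: tested at 20 µM; growth read once vehicle control cultures reached saturation at 30 °C; 1 = growth at the plate median or of vehicle wells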
# Details: S. cerevisiae deletion strains, growth OD
compound,measurement,setting,value
CN[C@@H]1C(O)[C@@H](O[C@@H]2[C@@H](O)[C@H](O[C@H]3OC(CN)=CC[C@H]3N)[C@@H](N)C[C@H]2N)OC[C@]1(C)O (some centres undefined),normalized growth,"locus YAL013W, strain DEP1, stronger effect = lower value",1.02
same,normalized growth,"locus YAL021C, strain ccr4, stronger effect = lower value",1.01
same,normalized growth,"locus YAL026C, strain drs2, stronger effect = lower value",0.99
same,normalized growth,"locus YAL030W, strain snc1, stronger effect = lower value",1.01
same,normalized growth,"locus YBL061C, strain skt5, stronger effect = lower value",1.01
same,normalized growth,"locus YBR009C, strain hhf1, stronger effect = lower value",0.968
same,normalized growth,"locus YBR021W, strain FUR4, stronger effect = lower value",1.02
same,normalized growth,"locus YBR023C, strain chs3, stronger effect = lower value",1.01
same,normalized growth,"locus YBR171W, strain sec66, stronger effect = lower value",1.02
same,normalized growth,"locus YBR229C, strain ROT2, stronger effect = lower value",1.02
same,normalized growth,"locus YBR231C, strain swc5, stronger effect = lower value",1.02
same,normalized growth,"locus YBR279W, strain paf1, stronger effect = lower value",1
same,normalized growth,"locus YCL011C, strain gbp2, stronger effect = lower value",1
same,normalized growth,"locus YCL016C, strain dcc1, stronger effect = lower value",0.997
same,normalized growth,"locus YCL029C, strain bik1, stronger effect = lower value",0.997
same,normalized growth,"locus YCL061C, strain MRC1, stronger effect = lower value",1.03
same,normalized growth,"locus YCL069W, strain vba3, stronger effect = lower value",1.01
same,normalized growth,"locus YCR088W, strain abp1, stronger effect = lower value",1.01
same,normalized growth,"locus YDL005C, strain med2, stronger effect = lower value",1.01
same,normalized growth,"locus YDL035C, strain GPR1, stronger effect = lower value",1.02
same,normalized growth,"locus YDL040C, strain nat1, stronger effect = lower value",1.01
same,normalized growth,"locus YDL074C, strain BRE1, stronger effect = lower value",1.08
same,normalized growth,"locus YDL101C, strain DUN1, stronger effect = lower value",1.04
same,normalized growth,"locus YDL134C, strain PPH21, stronger effect = lower value",1.02
same,normalized growth,"locus YDL185W, strain tfp1, stronger effect = lower value",1
same,normalized growth,"locus YDL192W, strain arf1, stronger effect = lower value",0.995
same,normalized growth,"locus YDR001C, strain nth1, stronger effect = lower value",1.02
same,normalized growth,"locus YDR069C, strain doa4, stronger effect = lower value",1.02
same,normalized growth,"locus YDR101C, strain arx1, stronger effect = lower value",0.987
same,normalized growth,"locus YDR137W, strain rgp1, stronger effect = lower value",0.998
same,normalized growth,"locus YDR150W, strain NUM1, stronger effect = lower value",1.02
same,normalized growth,"locus YDR159W, strain sac3, stronger effect = lower value",0.989
same,normalized growth,"locus YDR162C, strain NBP2, stronger effect = lower value",1.03
same,normalized growth,"locus YDR195W, strain ref2",1.03
same,normalized growth,"locus YDR297W, strain sur2, stronger effect = lower value",1.02
same,normalized growth,"locus YDR334W, strain swr1, stronger effect = lower value",1.02
same,normalized growth,"locus YDR335W, strain msn5, stronger effect = lower value",1.01
same,normalized growth,"locus YDR388W, stronger effect = lower value",0.985
same,normalized growth,"locus YDR392W, strain spt3, stronger effect = lower value",0.959
same,normalized growth,"locus YDR502C, strain sam2, stronger effect = lower value",1.01
same,normalized growth,"locus YEL003W, strain gim4, stronger effect = lower value",1.01
same,normalized growth,"locus YEL037C, strain rad23, stronger effect = lower value",1.02
same,normalized growth,"locus YEL061C, strain CIN8 (second series), stronger effect = lower value",1.02
same,normalized growth,"locus YEL061C, strain CIN8, stronger effect = lower value",1.07
same,normalized growth,"locus YER015W, strain faa2, stronger effect = lower value",1.02
same,normalized growth,"locus YER016W, strain bim1, stronger effect = lower value",0.979
same,normalized growth,"locus YER110C, stronger effect = lower value",0.96
same,normalized growth,"locus YER111C, strain swi4, stronger effect = lower value",1.02
same,normalized growth,"locus YER155C, strain BEM2 (second series), stronger effect = lower value",0.996
same,normalized growth,"locus YER155C, strain BEM2, stronger effect = lower value",1
same,normalized growth,"locus YER167W, strain BCK2, stronger effect = lower value",1.02
same,normalized growth,"locus YFR010W, strain ubp6, stronger effect = lower value",1.03
same,normalized growth,"locus YGL078C, strain dbp3, stronger effect = lower value",0.985
same,normalized growth,"locus YGL086W, strain mad1, stronger effect = lower value",0.994
same,normalized growth,"locus YGL167C, strain pmr1, stronger effect = lower value",1.02
same,normalized growth,"locus YGL173C, strain kem1, stronger effect = lower value",1.02
same,normalized growth,"locus YGL227W, strain vid30, stronger effect = lower value",1.02
same,normalized growth,"locus YGL240W, strain doc1, stronger effect = lower value",1.03
same,normalized growth,"locus YGL248W, strain PDE1, stronger effect = lower value",1.03
same,normalized growth,"locus YGL253W, strain hxk2, stronger effect = lower value",1
same,normalized growth,"locus YGR078C, strain PAC10, stronger effect = lower value",1.03
same,normalized growth,"locus YGR135W, strain pre9, stronger effect = lower value",1.01
same,normalized growth,"locus YGR229C, strain SMI1, stronger effect = lower value",1.05
same,normalized growth,"locus YGR252W, strain gcn5, stronger effect = lower value",0.651 (active)
same,normalized growth,"locus YHR013C, strain ard1, stronger effect = lower value",1.01
same,normalized growth,"locus YHR027C, strain rpn1, stronger effect = lower value",1
same,normalized growth,"locus YHR030C, strain SLT2, stronger effect = lower value",1 and 0.98
same,normalized growth,"locus YHR079C, strain IRE1 (second series), stronger effect = lower value",1
same,normalized growth,"locus YHR079C, strain IRE1, stronger effect = lower value",0.95
same,normalized growth,"locus YHR129C, strain ARP1, stronger effect = lower value",1.02
same,normalized growth,"locus YHR142W, strain chs7, stronger effect = lower value",1.02
same,normalized growth,"locus YHR200W, strain rpn10, stronger effect = lower value",1
same,normalized growth,"locus YIL066C, strain RNR3, stronger effect = lower value",1.02
same,normalized growth,"locus YIL073C, strain SPO22, stronger effect = lower value",1.03
same,normalized growth,"locus YIL125W, strain kgd1, stronger effect = lower value",1.01
same,normalized growth,"locus YIR030C, strain dcg1, stronger effect = lower value",0.995
same,normalized growth,"locus YJL092W, strain hpr5, stronger effect = lower value",1.02
same,normalized growth,"locus YJL095W, strain BCK1 (second series), stronger effect = lower value",1.01
same,normalized growth,"locus YJL095W, strain BCK1, stronger effect = lower value",1.06 and 0.978
same,normalized growth,"locus YJL115W, strain asf1, stronger effect = lower value",1.02
same,normalized growth,"locus YJL129C, strain trk1, stronger effect = lower value",1.02
same,normalized growth,"locus YJL134W, strain LCB3, stronger effect = lower value",1.02
same,normalized growth,"locus YJL154C, strain vps35, stronger effect = lower value",1.01
same,normalized growth,"locus YJL164C, strain tpk1, stronger effect = lower value",1.01
same,normalized growth,"locus YJL166W, strain qcr8, stronger effect = lower value",1.03
same,normalized growth,"locus YJL168C, strain set2, stronger effect = lower value",0.997
same,normalized growth,"locus YJL187C, strain SWE1 (second series), stronger effect = lower value",1.03
same,normalized growth,"locus YJR043C, strain POL32, stronger effect = lower value",1.2 [resistant] (active)
same,normalized growth,"locus YJR066W, strain TOR1, stronger effect = lower value",0.96
